Assay results reported in the supplement of paper PMC12636033.
± gives the standard deviation of the averaged measurements. Whole data set: some 33,000 sequences, median “E-score (rank enrichment, -0.5 to 0.5)” near -0.0043, cut for the highest 2% near 0.24. This excerpt belongs to a sample that is enriched for the highest values.

tested on: 2Sp-muMax20 (muMax20 with two 2,6-bis(methyl)pyridine Cys staples); experiment: PBM 8-mer E-score (E-score (rank enrichment, -0.5 to 0.5)); higher = stronger preferential binding
Procedure: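 Protein binding microarray (universal PBM chip covering all 10-mers in fixed probe flanks) with chemically synthesized human Max(13-93) bHLH-LZ analogs (not full-length Max) bearing noncanonical residues (hArg, Tha, Aib, Nle at 65) and aromatic Cys staples. Read-out per 8-mer (and its reverse complement): E-score (rank-based enrichment, -0.5 to 0.5) and Z-score of median probe intensity.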

Sequence | PBM 8-mer E-score
ATGCGTAA | 0.238 ± 0.025
CTTGTACA | 0.192 ± 0.026
GCACCTAC | -0.194 ± 0.0063
AGACTTAG | -0.023 ± 0.017
ATTATAGA | 0.0771 ± 0.056
CCCGTACG | -0.0914 ± 0.052
ACGTGTGG | 0.156 ± 0.026
AACGCGGC | -0.0876 ± 0.028
ACAGCCAC | -0.0111 ± 0.073
ATACAAGC | 0.252 ± 0.076
AACCCCGA | 0.0376 ± 0.019
CCCATAGA | 0.11 ± 0.015
AGTATAAT | 0.307 ± 0.047
CGACATCG | -0.164 ± 0.033
GCCACCCA | -0.126 ± 0.068
ATATCAGG | 0.239 ± 0.032
GTTGTATA | 0.167 ± 0.024
GCTGTTGA | -0.119 ± 0.013
AAGATATA | 0.259 ± 0.022
AACATGTA | 0.2242 ± 0.0011
TCCAACGA | -0.0483 ± 0.18
CATACTAC | 0.0746 ± 0.039

Sequence | PBM 8-mer E-score
ACCCCAAT | 0.248 ± 0.017
ACCTTGAC | 0.00626 ± 0.011
AACAAATA | 0.212 ± 0.063
CACCCACC | 0.0762 ± 0.08
CTATAAAC | 0.0618 ± 0.024
CCACTATA | 0.183 ± 0.0029
GCACGCGC | 0.331 ± 0.018
CAGTGGAG | 0.0231 ± 0.066
AACCACGA | 0.118 ± 0.035
ATCACTTC | 0.0342 ± 0.00049
AGATTATG | -0.00069 ± 0.061
ATACCGCA | 0.013 ± 0.035
TAAATGCA | 0.238 ± 0.1
CCCTCGCA | 0.109 ± 0.031
GACACCGA | -0.215 ± 0.025
ATAAGGGA | 0.102 ± 0.04
GGCGAACA | -0.00568 ± 0.13
GTAACACA | 0.183 ± 0.032
CATATTGC | 0.164 ± 0.033
CGCCCACC | 0.274 ± 0.055
GACGTGAC | 0.0337 ± 0.019
ATAATCAA | 0.0608 ± 0.095

Sequence | PBM 8-mer E-score
CAACCCCC | -0.196 ± 0.022
ACATGTTA | 0.3172 ± 0.0015
ATTCTCAA | 0.123 ± 0.02
CACGCGAC | 0.277 ± 0.013
AATGCGTA | 0.186 ± 0.021
GAGCATGC | 0.233 ± 0.065
ATCTAGTA | 0.0613 ± 0.095
GGAGGGAA | -0.0234 ± 0.062
TACGTGCA | 0.105 ± 0.013
ATATAACA | 0.184 ± 0.057
CTCGTTAA | 0.0752 ± 0.0062
GTTTTATA | 0.168 ± 0.13
AGCATGAT | 0.131 ± 0.051
AATTGGGG | 0.228 ± 0.06
GATCTATA | -0.0283 ± 0.079
CTCAAACA | -0.00491 ± 0.013
CAGAAAAG | 0.0222 ± 0.11
GATGCCGA | -0.0813 ± 0.081
ACTTCACA | 0.00636 ± 0.061
AATCAGCT | 0.279 ± 0.013
CCTATCCA | -0.0745 ± 0.015
AATCAGCC | 0.0385 ± 0.041

Sequence | PBM 8-mer E-score
CTATGACA | 0.106 ± 0.0052
ATTGAGGC | 0.167 ± 0.021
ATGCAGTA | 0.0482 ± 0.088
CAAATGGG | 0.236 ± 0.052
GCCCCCCC | -0.1861 ± 0.0003
CTTATAAC | 0.0403 ± 0.076
ATGCATTA | 0.319 ± 0.0086
TACTGCTA | 0.126 ± 0.038
AACGTGGG | 0.1 ± 0.047
ATAAAAAC | 0.116 ± 0.046
GATAACTA | 0.245 ± 0.029
AAGATCTT | 0.322 ± 0.058
CAGAGGTC | -0.182 ± 0.051
CGAATTTA | 0.131 ± 0.035
ACCCCAGT | 0.303 ± 0.048
ACTACTAG | 0.261 ± 0.086
GCACAATA | -0.00579 ± 0.025
CGACCATC | -0.0509 ± 0.089
ACTATATG | 0.196 ± 0.0091
AGATGTGC | 0.0607 ± 0.028
ACCCTCGT | 0.00159 ± 0.081
CTACCCCA | 0.283 ± 0.011

Sequence | PBM 8-mer E-score
CGGACAAA | -0.0707 ± 0.0079
ACATGTAA | 0.24 ± 0.04
ACATGTCC | 0.151 ± 0.033
CATTCAAG | -0.108 ± 0.079
CACTTGAA | 0.112 ± 0.02
CACGCAAC | -0.0734 ± 0.013
GTGGGGAA | 0.277 ± 0.027
CATTGATA | 0.179 ± 0.1
CCTACTAG | 0.107 ± 0.023
ACGTGTGA | 0.113 ± 0.061
CTCCATAA | 0.0393 ± 0.028
ACATGGGA | 0.162 ± 0.035
CAATATGA | 0.189 ± 0.055
CGCCTATC | 0.0914 ± 0.054
CCCAAAGC | -0.158 ± 0.047
ATTTTTAG | -0.0464 ± 0.14
CAAACATG | 0.157 ± 0.079
CCACGCCC | 0.0986 ± 0.0018
ATAATATA | 0.194 ± 0.04
CATGAACA | -0.0306 ± 0.058
AGACAATA | 0.268 ± 0.026
ATTTCGTG | 0.166 ± 0.031
